Assay outcomes deposited in PubChem by National Center for Advancing Translational Sciences (NCATS).
IL1B secr inh: inhibitors of inflammasome signaling (IL-1 beta secretion); 360,000 compounds, 4.7% hits; THP-1 LPS/ATP IL-1B secretion, AlphaLISA, 16 h; hits give low values; activity change, % at 57.5 µM; AID 743279; in the data active = activity change below about -50%; inconclusive = mostly about -30% to -49%
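Secreted IL-1B measured by AlphaLISA bead assay after 16 h compound exposure of THP-1 cells; compounds (final up to 57.5 uM) added 1 h before LPS (250 ng/mL) and ATP (1.25 mM) stimulation; lower signal means less secretion.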
Six1-Eya2 blk: inhibitors of human Six1/Eya2 interaction; Q15475+O00167; AlphaScreen GST-Six1/His-Eya2 binding, biochemical; hits give low values; activity change, % (test concentration not listed); 360,000 compounds, 0.56% hits; AID 651725; in the data active = activity change below about -65%; inconclusive = mostly about -30% to -63%
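Six1/Eya2 binding was read as AlphaScreen signal after compounds were pinned into GST-Six1 plus His-tagged Eya2 (5X stock 250/500 nM) in pH 8.0 Tris/NaCl/TCEP buffer, beads added, then incubated 1 h, 37 C, dark.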
DT40 TDP1 CPT: growth inhibition of DT40 Tdp1-/-;hTDP1 cells with camptothecin (screen for TDP1 inhibitors); chicken DT40 Tdp1-/-;hTDP1 cells + 20 nM CPT, ATP luminescence, 48 h; 420,000 compounds, 12% hits; Potency, µM (top dose mostly 46.2 µM), for the others: top-dose activity change, negative = growth inhibition, hits mostly inhibitors; note: potency is the fitted concentration of half-maximal effect; nearly all actives have a fitted effect of over 55% in size
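Chicken DT40 Tdp1-/- cells stably complemented with human TDP1 were seeded at 400 cells/well in medium containing 20 nM camptothecin, exposed to pin-transferred compounds, and grown at 37 °C for at least 48 hr. Viability was read as ATP luminescence.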
TDP1 inh: inhibitors of human tyrosyl-DNA phosphodiesterase TDP1; Potency, µM (doses to about 130 µM), for inactives: top-dose activity change, negative = inhibition, actives largely listed as inhibitors; Q9NUW8; recombinant TDP1, AlphaScreen DNA substrate cleavage; 350,000 compounds, 0.28% hits; note: potency is the fitted concentration of half-maximal effect; nearly all actives have a fitted effect of over 40% in size
Target sequence (Q9NUW8 whole entry, looked up): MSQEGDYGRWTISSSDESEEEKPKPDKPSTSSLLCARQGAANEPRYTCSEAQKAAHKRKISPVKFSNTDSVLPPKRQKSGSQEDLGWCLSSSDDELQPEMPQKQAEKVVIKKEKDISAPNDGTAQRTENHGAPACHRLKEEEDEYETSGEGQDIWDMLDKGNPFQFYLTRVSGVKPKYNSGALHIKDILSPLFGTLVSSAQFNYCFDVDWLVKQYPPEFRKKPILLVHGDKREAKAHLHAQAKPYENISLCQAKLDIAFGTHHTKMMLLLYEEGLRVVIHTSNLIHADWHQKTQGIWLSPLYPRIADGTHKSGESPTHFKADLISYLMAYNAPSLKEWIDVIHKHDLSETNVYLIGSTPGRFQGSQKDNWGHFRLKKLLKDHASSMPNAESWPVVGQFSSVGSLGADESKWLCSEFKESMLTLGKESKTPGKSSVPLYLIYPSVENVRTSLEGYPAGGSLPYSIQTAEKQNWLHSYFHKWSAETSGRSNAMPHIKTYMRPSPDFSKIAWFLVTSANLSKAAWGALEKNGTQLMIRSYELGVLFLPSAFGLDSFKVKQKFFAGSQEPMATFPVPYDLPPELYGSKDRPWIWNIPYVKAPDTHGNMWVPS
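AlphaScreen read-out: signal falls as enzyme removes the 3' tyrosine-FITC from a 5'-biotinylated DNA oligo (15 nM, 5 min, RT). Enzyme was E. coli-made recombinant Tdp1 at 1 nM, exposed to compound for 15 min beforehand; beads 10 ug/ml, 10 min.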
TDP1 cell noCPT: qHTS for Inhibitors of human tyrosyl-DNA phosphodiesterase 1 (TDP1): qHTS in cells in absence of CPT; Potency, µM (series often up to 46.2 µM), for the others: at the top dose activity change, negative = growth inhibition, hits mostly inhibitors; DT40 Tdp1-/- hTDP1 cells, no CPT, ATP luminescence, 48 h; 420,000 compounds, 15% hits; AID 686978, 2013; note: potency is the fitted concentration of half-maximal effect; nearly all actives have a fitted effect of over 55% in size
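Camptothecin absent (DMSO only). Human TDP1-complemented DT40 knockout cells, 400 cells/well, 37 °C for minimum 48 hr; ATP measured via CellTiter-Glo, 30 min dark incubation, luminescence.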
CtBP-E1A blk: blocks the CtBP interaction with E1A. AlphaScreen GST-E1A/His-CtBP binding, 1536-well; hits give low values. activity change, % (test concentration not listed). 340,000 compounds, 0.49% hits. AID 651724; in the data active = activity change below about -65%; inconclusive = mostly about -30% to -63%
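AlphaScreen with 125 nM GST-E1A and 125 nM His-CtBP (5X stocks) in Tris pH 8.0, 300 mM NaCl, BSA, Tween 20, TCEP. Compounds preincubated 2 h at 37 deg C, then glutathione donor/nickel acceptor beads added for 1 h at 37 deg C in dark.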
* = called active by the depositor; ? = inconclusive; · = no result shown; ! = a repeat was not active; [ ] = another dose, or the depositor's remark. Most compounds without a hit are left out; they make up all but 18% or so of the library. Unless noted, calls come from the whole dose curve; as a rule, active = well fitted curve in the direction sought with a large enough effect; inconclusive = small, poorly fitted or top-dose-only effect, or another doubt; inactive = no such curve, though single readings can be large; an effect the other way counts as inactive or inconclusive. % is set by controls: 0 for no effect and ±100 for the full control effect.

SMILES | IL1B secr inh | Six1-Eya2 blk | DT40 TDP1 CPT | TDP1 inh | TDP1 cell noCPT | CtBP-E1A blk
C#CCN(C)[C@@H](C)Cc1ccccc1 | · | · | · | 5.1%[21 µM] | · | ·
CN(C)C(=O)Oc1ccc2c(=O)c(Oc3ccccc3Br)coc2c1 | ? | 3.1 | -22.8% | · | -22.9% | 10.2
CCOC(=O)C1=C(N)OC2=C(C(=O)CC(C)(C)C2)C12C(=O)Nc1ccccc12 (centres undefined) | 28.4 | 3.3 | -23.5% | 1.0% | 1.5% | 6.5
COc1ccccc1-n1c(-c2ccccc2Cl)nc2ccccc2c1=O | 0.0 | 7.0 | ? | · | 14.6µM* | -0.3
Cc1cccn2c(=O)cc(COc3cccc(NC(=O)COc4ccc(F)cc4)c3)nc12 | · | · | ? | 0.0% | 8.2µM* | ·
C=CC[C@@H](CC(=O)N(CCO)Cc1ccccc1)C(=O)NC[C@@H](OC(=O)[C@@H](CC=C)CC(=O)OC(C)(C)C)c1ccccc1 | ? | -9.3 | ? | -1.0% | ? | 4.5
O=C1NC(=O)N(c2ccccc2)C(=O)/C1=C\c1ccccc1[N+](=O)[O-] | 14.8 | -0.6 | 23.1µM* | · | -24.2% | -0.9
Cc1cc(/C=C2\C(=O)NC(=O)N(c3ccc(Br)cc3)C2=O)c(C)n1-c1cc(C(=O)O)cc(C(=O)O)c1 | ? | -84.4* | -11.8% | · | -29.8% | ·
COc1ccccc1NC(=O)Cn1c(=O)n(-c2cccc(Cl)c2)c(=O)c2sc3ccccc3c21 | · | · | 13µM* | -1.3% | 6.51µM* | ·
Cc1[nH]c2ccccc2c1C1=CCNCC1 | -0.8 | -10.6 | ? | 11.4% | ? | 2.9
Cc1ccc2c(c1)C(c1ccccc1)=NCC(=O)N2C | 0.0 | 37.8 | -14.9% | · | -20.7% | 38.8
O=C(NC1CN2CCC1CC2)c1cccc(Cl)c1 (centres undefined) | 2.2 | 7.7 | 2.2% | · | -22.6% | -0.7
O=C(Nc1ccccc1C(F)(F)F)c1cccn(Cc2ccccc2)c1=O | · | · | ? | -5.2% | 18.4µM* | ·
CCN(CC)C(=O)c1ccc(NC(=O)CN2CCc3cc(OC)c(OC)cc3C2)cc1 | -5.5 | 8.3 | 4.7% | · | -9.0% | -24.1
NC[C@H](CC(=O)O)c1ccc(Cl)cc1 | · | · | ? | 15.3%[56.1 µM] | -4.0% | ·
C=CCN(CC(=O)c1sc(C(=O)OCC)nc1C)c1cccc(Br)c1 | 26.4 | -8.6 | ? | · | ? | -5.1
CCCCC(=O)OCC(=O)C1(O)Cc2c(O)c3c(c(O)c2C(OC2CC(NC(=O)C(F)(F)F)C(O)C(C)O2)C1)C(=O)c1c(OC)cccc1C3=O (centres undefined) | ? | ? | 1.16µM* | · | 2.06µM* | -10.1
C=CCC1=C(C)C(OC(=O)C2C(C=C(C)C)C2(C)C)CC1=O (centres undefined) | · | · | ? | · | 24.3µM* | ·
COc1cc(C(=O)N2C[C@H]3C[C@@H](C2)c2cccc(=O)n2C3)cc(OC)c1OC | -5.9 | 6.8 | 10.3% | · | 10.1% | 4.6
Cc1ccc(N2CC(C(=O)Nc3cc(S(=O)(=O)N4CCCCC4)ccc3C)CC2=O)cc1 (centres undefined) | -20.2 | 40.5 | ? | · | 5.8µM* | -14.1
COc1cc2nc(CN3CC=C(c4ccccc4)CC3)[nH]c(=O)c2cc1OC | -24.3 | -5.0 | ? | · | 18.4µM* | -0.6
COc1ccc(OCC(=O)N2CCN(Cc3ccc(SC)cc3)CC2)cc1 | -4.4 | -20.8 | ? | 2.8% | 23.1µM*! | 1.0
COc1ccc2c(c1)c(C(=O)O)c(C)n2C(C)C | 14.3 | 2.2 | -13.9% | 3.3%[56.1 µM] | -27.4% | -3.8
CCCCC1(C2CCCC2)Cc2cc(OCCCC(=O)O)c(Cl)c(Cl)c2C1=O (centres undefined) | · | · | · | 8.2% | · | ·
Cc1cccc(N(C)S(=O)(=O)c2cc(-c3cnc(C4CC4)o3)ccc2C)c1 | · | · | 16.4µM* | 1.2% | 23.1µM* | ·
SMILES | IL1B secr inh | Six1-Eya2 blk | DT40 TDP1 CPT | TDP1 inh | TDP1 cell noCPT | CtBP-E1A blk
CCn1c(NN=O)nc2ccccc21 | 99.6 | ? | 7.31µM* | 12.3% | ? | ?
Cc1cc(N(C)C)ccc1N=Nc1ccc(N)cc1 | -26.0 | -76.7* | ? | · | 13µM* | -73.8*
CC(C)CCCC(C)C1CCC2C3C(=O)C=C4CC(O)CC[C@@]4(C)C3CC[C@@]12C (some centres undefined) | · | · | -13.9% | 12.1%[56.1 µM] | -28.3% | ·
O=C1CN=C(c2ccccc2)c2cc(Cl)ccc2N1CC1CC1 | · | · | ? | · | 23.7µM* | ·
CCOC(=O)c1c(C=O)c2ccccc2n1Cc1ccccc1F | 8.0 | 28.8 | -11.8% | · | ? | 27.1
O=C1c2ccccc2-n2nnc(-c3ccccc3)c2C2c3ccccc3CCN12 (centres undefined) | 52.0 | 5.2 | 16.4µM* | · | 7.31µM* | -1.7
COc1ccc(OCC(=O)N2CCN(Cc3ccc4c(c3)OCO4)CC2)cc1 | -10.3 | -8.8 | -27.2% | -5.6% | 11.9% | -10.8
COC(=O)[C@@H]1C[C@@]2(O)[C@H](O)[C@H](O)[C@H](O)C[C@H]2N1Cc1cccnc1 | · | · | · | 3.3% | · | ·
CCC(Oc1ccc(Cl)cc1)C(=O)OC1CC2CCC(C1)N2C (centres undefined) | · | · | 13µM* | 7.3% | 10.3µM* | ·
CCN(CC)P(=O)(Nc1ccc([N+](=O)[O-])cc1)c1c(C)nn(CCC#N)c1NC(=O)c1ccc(Cl)cc1Cl (centres undefined) | -7.4 | -2.9 | 18.4µM* | 5.8% | 23.1µM* | 5.6
CC(Cc1ccccc1)NC(N)=O (centres undefined) | 9.4 | -1.6 | 0.3% | 2.7% | -6.5% | 3.9
COc1c(C)cc(Br)cc1C(=O)Nc1ccc(-c2nc3ncccc3o2)cc1 | · | · | 6.51µM* | 3.2% | 4.61µM* | ·
Cc1nc2ccc(NC(=O)C3COc4ccccc4O3)cc2s1 (centres undefined) | 0.1 | 1.1 | ? | -1.9% | ? | -3.8
